Assay results: PubChem BioAssay AID1259415 (National Center for Advancing Translational Sciences (NCATS), 2018)
Screen size: about 410,000 compounds; about 18,000 (4.4%) were called active. Roughly 7% stayed inconclusive and do not appear here. The sample holds actives, similar compounds and a random draw of the others, so the mix is not that of the screen. No stated cut-off is given here; in the data, active means activity change below about -60%; inconclusive means no clear call, values can overlap the other calls; inactive means above about -39%.

Test: qHTS Assay for inhibitors of the human cytomegalovirus (HCMV)
Settings: HFF cells, HCMV-luciferase reporter, 72 h; at 57.5 µM; hits give low values
Method in brief: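 Two compound doses tested in HFFs infected with HCMV-luciferase, MOI 1 PFU/cell, 72 h at 37C. Lysate luminescence read with OneGlo; data normalized against buffer-only and 10uM Salinomycin inhibitor controls.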
On the % scale 0 is the no-effect control and ±100 the full control effect.

Structure (SMILES) | activity change, negative = inhibition
COc1ccccc1CNc1nc(Nc2ccccc2Cl)c2sccc2n1 | -67.2% (active)
Cc1ccc(C2C=C(c3ccc(Cl)cc3)Nc3nc(NC(=O)CCC(=O)O)nn32)cc1 (configuration not stated) | -19.9% (inactive)
COc1ccc(NS(=O)(=O)c2cccc(C(=O)NCCc3ccc(S(N)(=O)=O)cc3)c2)cc1 | -1.91% (inactive)
COc1ccc(C)cc1NC(=O)C(=O)NCCc1sc(-c2cccc(C)c2)nc1C | -4.02% (inactive)
CCOc1ccccc1N1CCN(C(=O)c2ccc3[nH]c(C)c(C)c3c2)CC1 | -4.04% (inactive)
COc1ccc(NC(=O)CSC2=Nc3ccccc3C3=NC(CC(=O)NCc4ccccc4OC)C(=O)N23)cc1Cl (configuration not stated) | 17.7% (inactive)
CC(C)(C)c1cc(C(=O)N/N=C/c2ccc([N+](=O)[O-])s2)n[nH]1 | -73.9% (active)
Cc1cc(NC(=O)c2cc(-c3cccs3)on2)nn1Cc1ccc(Cl)cc1 | -28.3% (inactive)
CCOC(=O)c1ccc(NC(=O)c2c(NCc3cccc(OC)c3)sc3c2CCC3)cc1 | -1.86% (inactive)
CCOc1ccc(-c2cn(S(=O)(=O)c3cccc4nsnc34)nc2N)cc1 | -29.7% (inactive)
CC1CCN(C2=NC(=O)/C(=C/c3cn[nH]c3-c3ccccc3)S2)CC1 | -1.68% (inactive)
Cc1ccc(-c2nn3c(=O)cc(CN4CCN(S(=O)(=O)c5ccc(Cl)cc5)CC4)nc3s2)cc1 | -1.44% (inactive)
Cc1cccc2c1-c1sc(C(=O)Nc3ccc(F)cc3F)cc1CO2 | -12.8% (inactive)
COC(=O)c1ccc(NC(=O)CN(c2ccc(C)cc2)S(=O)(=O)c2c(C)n[nH]c2C)cc1 | 30% (inactive)
CCCC(NCC(=O)Nc1ccccc1C(=O)NC1CC1)c1ccccc1 (configuration not stated) | -16.1% (inactive)
Cc1cc(NC(=O)/C=C/C(=O)N(CC(=O)NC2CCCC2)c2ccc(F)cc2)no1 | 29.1% (inactive)
COc1ccc(CCNc2nc3c(-c4cccc(F)c4)nnn3c3ccccc23)cc1OC | 30.2% (inactive)
Cc1ccc(S(=O)(=O)c2nc(-c3ccco3)oc2SCC(=O)Nc2ccc(F)cc2)cc1 | 1.94% (inactive)
Cc1ccc(-c2nc(S(=O)(=O)c3ccc(C)cc3)c(N3CCCCCC3)o2)cc1 | -3.36% (inactive)
N#Cc1ccccc1Cn1cnc2nc3c(cc2c1=O)CCCC3 | 21.2% (inactive)
COc1cccc(CNc2nccn(-c3ccc(OC)c(OC)c3)c2=O)c1 | 13.5% (inactive)

Structure (SMILES) | activity change, negative = inhibition
Cc1nc2ccccc2nc(=O)c1NNc1ccc([N+](=O)[O-])cc1 | 4.07% (inactive)
O=C(CSc1ncc(-c2ccccc2)[nH]1)Nc1ccc(F)cc1F | -18.3% (inactive)
O=C(c1ccc(N2CCOCC2)c([N+](=O)[O-])c1)N1CCN(c2ccccc2F)CC1 | -77.5% (active)
Cc1cc(Cl)c(S(=O)(=O)N(C)C)cc1OCC(N)=O | 12.2% (inactive)
CCOc1ccc(Cl)cc1-c1cc(C(=O)NCc2cccs2)[nH]n1 | 8.26% (inactive)
CCCCCOC(=O)C1=C(C)Nc2nnnn2C1c1ccc(OC)c(OC)c1OC (configuration not stated) | 13.7% (inactive)
CCOc1ccc(-c2cc(C)[n+](CCN(CC)CC)c(-c3ccc(OCC)cc3)c2)cc1 | -97.6% (active)
CCC[C@H]1[C@@H](NS(=O)(=O)c2ccc(F)cc2)CC[C@@]23CCCN2C(=O)CCC[C@@H]13 | -4.65% (inactive)
COc1ccc(-c2nc3c(c(SCC(=O)Nc4ccc(C(=O)O)cc4)n2)Cc2ccccc2O3)cc1 | 42.3% (inactive)
CCN(CCCNC(=O)c1cc2cc3cc(OC)ccc3nc2s1)c1ccccc1 | 44.1% (inactive)
COc1ccc(Cc2nnc(SC)[nH]c2=O)cc1 | -30.1% (inactive)
COc1ccccc1Nc1nc(N)nc(N)c1S(=O)(=O)c1ccccc1 | 21.5% (inactive)
O=[N+]([O-])c1ccccc1-c1cc(-c2ccccc2[N+](=O)[O-])on1 | 24.9% (inactive)
O=C(NCc1ccco1)/C(=C/c1cccc([N+](=O)[O-])c1)NC(=O)c1ccco1 | 20.5% (inactive)
O=C(NCc1ccc(F)cc1)c1ccc(Cn2c(SCc3ccc(F)cc3)nc3cccnc32)cc1 | 16% (inactive)
Cc1cc(Br)ccc1NC(=O)Cn1cnc2sc(C)c(S(=O)(=O)N3CCN(C)CC3)c2c1=O | 0.161% (inactive)
CCOc1cccc(NC(=O)c2ccc(F)c(S(=O)(=O)N(CC)c3cccc(C)c3)c2)c1 | -33.3% (inactive)
Cc1ccc(CNC(=O)CCNS(=O)(=O)c2ccc3c(c2)oc(=O)n3C)cc1 | -1.91% (inactive)
CCOC(=O)c1cc(C(=O)Nc2ccc(S(=O)(=O)Nc3ccc(OC)cc3)cc2)nn1C | 2.74% (inactive)
COC(=O)[C@]12C[C@H](CC(=O)NCCC(C)C)C(=O)N(CCc3ccc(OC)c(OC)c3)C1=C[C@H](C(C)(C)C)O[C@@H]2C | 13.1% (inactive)
CC(=O)c1ccc(NC(=O)CSc2nnc(NC(=O)Nc3ccccc3)s2)cc1 | 103% (inactive)

Structure (SMILES) | activity change, negative = inhibition
O=C(/C=C/c1ccc([N+](=O)[O-])o1)NNC(=O)c1ccc(F)cc1 | -99.5% (active)
O=S(=O)(c1ccc(F)cc1)N1CCN=C1SCc1cccc(F)c1 | -18.5% (inactive)
O=C(Nc1cccc(C(F)(F)F)c1)c1ccc(N2CCNCC2)c([N+](=O)[O-])c1 | -65.3% (active)
Cc1ccc(Oc2c(C(F)(F)F)oc3c(CN4CCCCC4)c(O)ccc3c2=O)cc1 | 13.5% (inactive)
COc1ccc(C2c3ccc(O)cc3Oc3ncn(CCCO)c(=N)c32)cc1OC (configuration not stated) | 0% (inactive)
CCOC(=O)c1[nH]c2c(c1-c1ccccc1)C(=O)CC(c1ccc(Cl)cc1)C2 (configuration not stated) | -60.6% (active)
CC(C)=N/N=C1/NC(=O)C(Cc2ccccc2)S1 (configuration not stated) | 29.3% (inactive)
Cc1cc(C)n(CC(=O)Nc2ccc([N+](=O)[O-])cc2)n1 | -4.15% (inactive)
COc1ccccc1NC(=O)C1=C(C)Nc2ncnn2C1c1sccc1C (configuration not stated) | 18% (inactive)
CCn1nc(C)c(NC(=O)/C=C/c2ccc(OC)c(COc3ccc(Br)cc3)c2)c1C | -68% (active)
Cc1ccccc1NC(=O)Cn1c(=O)n(Cc2ccco2)c(=O)c2ccc(C(=O)NC3CCCC3)cc21 | 36.1% (inactive)
COc1cc(C(=O)NCCS(=O)(=O)N2CCN(c3ccccc3)CC2)cc(OC)c1OC | 38.7% (inactive)
O=C(NNC(=S)NC(=O)c1cn(-c2ccccc2)nc1-c1ccccc1)c1ccncc1 | 21.1% (inactive)
CCC(=O)Nc1c(C(=O)N2CCN(c3ccc(F)cc3)CC2)oc2ccccc12 | -20.1% (inactive)
Cc1ccc(C(=O)Nc2cc3c(cc2N2CCCC2)n(C)c(=O)c(=O)n3C)cc1 | 0.153% (inactive)
CCSc1ccccc1C(=O)Nc1ccc2c(c1)OCO2 | 8.91% (inactive)
CC(CNC(=O)c1nnc(Cc2cccc(F)c2)o1)c1ccccc1 (configuration not stated) | -15.6% (inactive)
Oc1ccccc1-c1nc(/C=C/c2ccc(F)cc2)no1 | 94.7% (inactive)
CCN1CCN(c2cc(C)c3cc(NC(=O)c4cc(Cl)ccc4OC)ccc3n2)CC1 | -99.2% (active)
Cc1cc([N+](=O)[O-])nn1CC(=O)Nc1ccc(Cc2ccncc2)cc1 | -63.5% (active)
O=C(Cn1c(=O)n(CC2CS2)c2ccccc21)N1CCCCC1 (configuration not stated) | -89.4% (active)

Structure (SMILES) | activity change, negative = inhibition
CCC(=O)/C=C1\Sc2ccccc2N1CC | -68.7% (active)
Cn1nc(-c2ccccc2)c(-c2ccccc2)c(C(=O)Nc2ccc(S(N)(=O)=O)cc2)c1=O | 6.63% (inactive)
COc1ccc(/C(N)=N/OC(=O)Oc2ccccc2)cc1 | 9.17% (inactive)
CCc1ccc(OCC(=O)OCC(=O)c2c(N)n(C)c(=O)n(C)c2=O)cc1 | -68.3% (active)
COc1ccc(C(=O)Nc2nc(-c3ccc(S(=O)(=O)N4CCOCC4)cc3)cs2)cc1 | -98.4% (active)
CC(=O)c1ccccc1NC(=O)COC(=O)C1COc2ccccc2O1 (configuration not stated) | -15% (inactive)
CCOC(=O)c1sc(/N=C/C2=C(O)CC(C)(C)CC2=O)c(C(=O)OCC)c1C | -33.1% (inactive)
COc1ccc(-c2nc3scc(CCNS(=O)(=O)c4cc(F)ccc4OC)n3n2)cc1OC | 34.6% (inactive)
CCOc1ccccc1NC(=O)CN1CCN(S(=O)(=O)c2ccc(Br)cc2)CC1 | -1.48% (inactive)
CC(C)CN(CC(C)C)C(=O)CN1c2cccc3cccc(c23)S1(=O)=O | 51.7% (inactive)
COc1ccc(C(=O)N2CCCCC2C(=O)Nc2ccc(-n3nc(C)cc3C)cc2)o1 (configuration not stated) | 7.64% (inactive)
O=C(N/N=C/c1ccccn1)c1cccc(NC(=O)c2ccc(Cl)cc2)c1 | -69.8% (active)
Cc1oc2cc3oc(=O)ccc3cc2c1C | 57.6% (inactive)
COc1ccc(NC(=O)COC(=O)CNC(=O)C2CCCCC2)cc1 | 16% (inactive)
COCCn1c(C)cc(C(=O)CSc2nc3ccccc3c(=O)n2C(C)COC)c1C (configuration not stated) | -66% (active)
CCCCOc1ccc(N(CC(=O)NCC2CCCO2)C(=O)CCC(=O)Nc2cc(C)ccn2)cc1 (configuration not stated) | 36.3% (inactive)
O=C(CCc1nc(CN2CCN(S(=O)(=O)c3ccc(Cl)cc3)CC2)no1)N1CCCCC1 | 30.2% (inactive)
COc1cc(OC)c(NC(=O)N2CC3CCCN3c3ccccc32)cc1Cl (configuration not stated) | -10.2% (inactive)
O=C(CSc1nnc(CNC(=O)c2ccccc2)n1-c1ccc(F)cc1)Nc1ccccc1F | -5.45% (inactive)
